Data published in PubChem BioAssay AID782 (Emory University Molecular Libraries Screening Center, 2007).
Out of some 220,000 compounds screened, about 800 (0.36%) were called active. This is one part of a sample in which actives are shown more often than they occur.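 How the source made its calls: active means inhibition above about 30% (limit read from the data); inactive means the rest.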

Each compound was assayed against Eukaryotic translation initiation factor 4E (Mus musculus) + Eukaryotic translation initiation factor 4 gamma 1 (Homo sapiens) (UniProt P63073+Q04637) (assay: eIF4E–eIF4G protein interaction inhibitors, primary screen, biochemical, uHTS, TR-FRET, eIF4GI fragment (AID 782;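 further: 0% = full FRET control wells and 100% = background wells lacking eIF4GI fragment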)). Settings: TR-FRET eIF4E-eIF4GI(517-606) binding, 2 h; at 21.7 µM; active compounds read high.
Chain of Eukaryotic translation initiation factor 4E (Mus musculus) + Eukaryotic translation initiation factor 4 gamma 1 (Homo sapiens) (P63073 whole entry, looked up, the tested form may be a part): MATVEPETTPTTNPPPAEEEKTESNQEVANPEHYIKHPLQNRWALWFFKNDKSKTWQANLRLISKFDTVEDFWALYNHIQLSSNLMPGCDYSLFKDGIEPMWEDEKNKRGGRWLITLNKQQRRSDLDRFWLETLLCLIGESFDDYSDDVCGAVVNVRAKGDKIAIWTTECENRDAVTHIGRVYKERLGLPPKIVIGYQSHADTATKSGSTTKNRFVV
Chain of Eukaryotic translation initiation factor 4E (Mus musculus) + Eukaryotic translation initiation factor 4 gamma 1 (Homo sapiens) (Q04637 whole entry, looked up, the tested form may be a part): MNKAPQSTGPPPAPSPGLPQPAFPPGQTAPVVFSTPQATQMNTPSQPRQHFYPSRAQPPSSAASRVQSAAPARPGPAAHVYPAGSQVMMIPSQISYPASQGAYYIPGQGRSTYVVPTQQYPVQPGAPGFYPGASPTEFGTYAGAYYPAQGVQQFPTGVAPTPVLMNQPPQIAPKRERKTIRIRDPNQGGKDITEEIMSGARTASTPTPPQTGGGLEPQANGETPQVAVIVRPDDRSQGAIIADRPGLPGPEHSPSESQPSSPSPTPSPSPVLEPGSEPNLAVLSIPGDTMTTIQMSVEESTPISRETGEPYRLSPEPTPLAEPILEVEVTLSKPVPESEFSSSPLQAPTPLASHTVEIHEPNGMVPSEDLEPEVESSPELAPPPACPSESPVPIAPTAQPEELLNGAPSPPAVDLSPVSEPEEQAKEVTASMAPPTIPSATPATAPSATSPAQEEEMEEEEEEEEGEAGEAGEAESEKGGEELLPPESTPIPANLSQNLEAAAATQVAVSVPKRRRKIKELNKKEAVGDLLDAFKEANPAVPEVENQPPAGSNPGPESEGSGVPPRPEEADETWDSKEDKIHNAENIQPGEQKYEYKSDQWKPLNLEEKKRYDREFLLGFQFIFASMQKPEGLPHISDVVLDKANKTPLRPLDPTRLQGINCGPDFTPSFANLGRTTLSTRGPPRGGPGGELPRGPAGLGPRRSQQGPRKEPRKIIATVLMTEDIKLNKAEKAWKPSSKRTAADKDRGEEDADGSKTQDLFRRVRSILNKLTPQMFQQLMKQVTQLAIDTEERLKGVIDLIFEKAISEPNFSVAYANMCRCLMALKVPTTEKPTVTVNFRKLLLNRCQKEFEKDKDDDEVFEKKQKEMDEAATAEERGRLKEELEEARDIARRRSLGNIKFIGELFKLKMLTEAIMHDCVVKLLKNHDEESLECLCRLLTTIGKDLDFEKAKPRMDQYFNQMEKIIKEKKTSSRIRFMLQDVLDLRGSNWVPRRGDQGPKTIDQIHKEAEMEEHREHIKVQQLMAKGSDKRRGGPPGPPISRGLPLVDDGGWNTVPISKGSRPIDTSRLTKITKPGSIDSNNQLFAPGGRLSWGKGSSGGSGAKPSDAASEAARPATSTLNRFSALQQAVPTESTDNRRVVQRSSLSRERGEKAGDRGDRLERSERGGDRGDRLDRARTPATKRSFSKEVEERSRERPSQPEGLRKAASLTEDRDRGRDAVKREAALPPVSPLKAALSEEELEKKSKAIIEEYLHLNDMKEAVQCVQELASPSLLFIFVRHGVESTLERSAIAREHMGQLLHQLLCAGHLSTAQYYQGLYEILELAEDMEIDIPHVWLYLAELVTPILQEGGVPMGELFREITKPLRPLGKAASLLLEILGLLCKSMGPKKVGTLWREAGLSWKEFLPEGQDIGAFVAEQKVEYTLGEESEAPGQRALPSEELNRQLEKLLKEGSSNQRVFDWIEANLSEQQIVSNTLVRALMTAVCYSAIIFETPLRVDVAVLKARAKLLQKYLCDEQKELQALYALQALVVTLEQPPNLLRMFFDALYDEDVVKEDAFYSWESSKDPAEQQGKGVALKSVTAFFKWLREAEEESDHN

| Compound | inhibition |
| --- | --- |
| Cc1ccc(-n2c(O)c(C=NCC3CCCO3)c(=O)[nH]c2=O)c(C)c1 (stereo not given) | -0.86% (inactive) |
| CC1(C)Cc2c(C#N)c(N3CCNCC3)nc(-c3ccco3)c2CS1 | -1.83% (inactive) |
| CCC(=NCCc1ccccc1)c1c(O)n(C2CCCCC2)c(=O)[nH]c1=O | -4.4% (inactive) |
| COc1ccc(NC(=O)N2CCC3(CC2)OCCO3)c(OC)c1 | 1.55% (inactive) |
| CC(=NCC1CCCO1)c1c(O)n(-c2ccccc2)c(=O)[nH]c1=O (stereo not given) | 58.1% (active) |
